Common to all, as to assay: PBM; 200 nM protein, PBS
Common to all, as to settings: dsDNA, one strand shown

The target in experiment [1] is CRX (Homo sapiens, UniProt O43186 26-111).
The target in experiment [2] is CRX (Homo sapiens, UniProt O43186 26-111, E42D).
The target in a further experiment is PITX2 (Homo sapiens, UniProt Q99697 72-157).
Experiment [3] addresses CRX (Homo sapiens, UniProt O43186 26-111, R41L).
Experiment [4] deals with VAX1 (Homo sapiens, UniProt Q5SQQ9 86-172).
Experiment [5] deals with VAX1 (Homo sapiens, UniProt Q5SQQ9 86-172, T142I).
Sequence of VAX1 (Homo sapiens, UniProt Q5SQQ9 86-172, T142I) (Q5SQQ9 86-172 T142I): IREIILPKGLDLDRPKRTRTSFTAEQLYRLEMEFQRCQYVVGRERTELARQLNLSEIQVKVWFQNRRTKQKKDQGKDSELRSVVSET
Experiment [6] has as its target VAX1 (Homo sapiens, UniProt Q5SQQ9 86-172, K157R).

Sequence of CRX (Homo sapiens, UniProt O43186 26-111, R41L) (O43186 26-111 R41L): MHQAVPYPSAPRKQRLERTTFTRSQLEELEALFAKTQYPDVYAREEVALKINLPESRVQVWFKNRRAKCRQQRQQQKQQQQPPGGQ
Sequence of VAX1 (Homo sapiens, UniProt Q5SQQ9 86-172) (Q5SQQ9 86-172): as the sequence (Q5SQQ9 86-172 T142I) above, with I57T counted along it
Sequence of VAX1 (Homo sapiens, UniProt Q5SQQ9 86-172, K157R) (Q5SQQ9 86-172 K157R): as the sequence (Q5SQQ9 86-172 T142I) above, with I57T, K72R counted along it
Sequence of CRX (Homo sapiens, UniProt O43186 26-111) (O43186 26-111): as the sequence (O43186 26-111 R41L) above, with L16R counted along it
Sequence of CRX (Homo sapiens, UniProt O43186 26-111, E42D) (O43186 26-111 E42D): as the sequence (O43186 26-111 R41L) above, with L16R, E17D counted along it

For the sequence AGTAATCC, the binding signal in the experiment with CRX [1] is 13.2 upbm affinity estimate (log intensity, higher = more binding, comparable within an allelic series); with CRX [2], 13.1 upbm affinity estimate (log intensity, higher = more binding, comparable within an allelic series); in the experiment with PITX2, 13.1 upbm affinity estimate (log intensity, higher = more binding, comparable within an allelic series); with CRX [3] it was 13 upbm affinity estimate (log intensity, higher = more binding, comparable within an allelic series).

As to ACGGATTA, the binding signal with CRX [1] was 13.5 upbm affinity estimate (log intensity, higher = more binding, comparable within an allelic series); with CRX [2] it was 13.5 upbm affinity estimate (log intensity, higher = more binding, comparable within an allelic series); in the experiment with PITX2 it was 13.1 upbm affinity estimate (log intensity, higher = more binding, comparable within an allelic series); in the experiment with CRX [3], 13.5 upbm affinity estimate (log intensity, higher = more binding, comparable within an allelic series).

Consider GGATTATA, for which the binding signal in the experiment with CRX [1] was 13.5 upbm affinity estimate (log intensity, higher = more binding, comparable within an allelic series); in the experiment with CRX [2], 13.6 upbm affinity estimate (log intensity, higher = more binding, comparable within an allelic series); with PITX2 it was 13.2 upbm affinity estimate (log intensity, higher = more binding, comparable within an allelic series); with CRX [3], 13.7 upbm affinity estimate (log intensity, higher = more binding, comparable within an allelic series).

Consider GGCTTAAC, for which the binding signal with CRX [1] was 12.7 upbm affinity estimate (log intensity, higher = more binding, comparable within an allelic series); with CRX [2], 12.6 upbm affinity estimate (log intensity, higher = more binding, comparable within an allelic series); in the experiment with PITX2 it was 12.7 upbm affinity estimate (log intensity, higher = more binding, comparable within an allelic series); with CRX [3], 12.1 upbm affinity estimate (log intensity, higher = more binding, comparable within an allelic series).

Regarding TAATCCCA, the binding signal with CRX [1] is 13.4 upbm affinity estimate (log intensity, higher = more binding, comparable within an allelic series); with CRX [2], 13.4 upbm affinity estimate (log intensity, higher = more binding, comparable within an allelic series); in the experiment with PITX2, 13.4 upbm affinity estimate (log intensity, higher = more binding, comparable within an allelic series); with CRX [3], 13.3 upbm affinity estimate (log intensity, higher = more binding, comparable within an allelic series).

CGGATTAA: the binding signal is 13.7 upbm affinity estimate (log intensity, higher = more binding, comparable within an allelic series) with CRX [1]; 13.8 upbm affinity estimate (log intensity, higher = more binding, comparable within an allelic series) in the experiment with CRX [2]; 13.4 upbm affinity estimate (log intensity, higher = more binding, comparable within an allelic series) in the experiment with PITX2; 13.7 upbm affinity estimate (log intensity, higher = more binding, comparable within an allelic series) with CRX [3].

Turning to ACCTCCCA, the binding signal with CRX [1] is 8.37 upbm affinity estimate (log intensity, higher = more binding, comparable within an allelic series); in the experiment with CRX [2], 8.4 upbm affinity estimate (log intensity, higher = more binding, comparable within an allelic series); with PITX2, 8.05 upbm affinity estimate (log intensity, higher = more binding, comparable within an allelic series); with CRX [3] it was 8.28 upbm affinity estimate (log intensity, higher = more binding, comparable within an allelic series).

AGAGATTA: the binding signal in the experiment with CRX [1] was 13.1 upbm affinity estimate (log intensity, higher = more binding, comparable within an allelic series); in the experiment with CRX [2], 13.1 upbm affinity estimate (log intensity, higher = more binding, comparable within an allelic series); with PITX2, 12.7 upbm affinity estimate (log intensity, higher = more binding, comparable within an allelic series); with CRX [3] it was 13 upbm affinity estimate (log intensity, higher = more binding, comparable within an allelic series).

On to CCTAATCC, for which the binding signal was 13.5 upbm affinity estimate (log intensity, higher = more binding, comparable within an allelic series) with CRX [1]; 13.6 upbm affinity estimate (log intensity, higher = more binding, comparable within an allelic series) in the experiment with CRX [2]; 13.3 upbm affinity estimate (log intensity, higher = more binding, comparable within an allelic series) with PITX2; 13.2 upbm affinity estimate (log intensity, higher = more binding, comparable within an allelic series) with CRX [3].

For the sequence AGGATTAA, the binding signal with CRX [1] was 13.6 upbm affinity estimate (log intensity, higher = more binding, comparable within an allelic series); in the experiment with CRX [2] it was 13.7 upbm affinity estimate (log intensity, higher = more binding, comparable within an allelic series); with PITX2, 13.3 upbm affinity estimate (log intensity, higher = more binding, comparable within an allelic series); with CRX [3], 13.5 upbm affinity estimate (log intensity, higher = more binding, comparable within an allelic series).

For GAGGATTA, the binding signal with CRX [1] was 13.5 upbm affinity estimate (log intensity, higher = more binding, comparable within an allelic series); with CRX [2], 13.6 upbm affinity estimate (log intensity, higher = more binding, comparable within an allelic series); with PITX2 it was 13.1 upbm affinity estimate (log intensity, higher = more binding, comparable within an allelic series); with CRX [3] it was 13.4 upbm affinity estimate (log intensity, higher = more binding, comparable within an allelic series).

On to TGGATTAA, for which the binding signal with CRX [1] is 13.4 upbm affinity estimate (log intensity, higher = more binding, comparable within an allelic series); with CRX [2] it was 13.5 upbm affinity estimate (log intensity, higher = more binding, comparable within an allelic series); in the experiment with PITX2 it was 13.3 upbm affinity estimate (log intensity, higher = more binding, comparable within an allelic series); with CRX [3], 13.2 upbm affinity estimate (log intensity, higher = more binding, comparable within an allelic series).

On to GCGCACGC, for which the binding signal is 8.22 upbm affinity estimate (log intensity, higher = more binding, comparable within an allelic series) with CRX [1]; 8.37 upbm affinity estimate (log intensity, higher = more binding, comparable within an allelic series) with CRX [2]; 7.91 upbm affinity estimate (log intensity, higher = more binding, comparable within an allelic series) with PITX2; 8.29 upbm affinity estimate (log intensity, higher = more binding, comparable within an allelic series) with CRX [3].

Take CTAATCCC: the binding signal in the experiment with CRX [1] was 13.5 upbm affinity estimate (log intensity, higher = more binding, comparable within an allelic series); with CRX [2], 13.6 upbm affinity estimate (log intensity, higher = more binding, comparable within an allelic series); with PITX2, 13.4 upbm affinity estimate (log intensity, higher = more binding, comparable within an allelic series); with CRX [3] it was 13.4 upbm affinity estimate (log intensity, higher = more binding, comparable within an allelic series).

As to AACTTTAA, the binding signal is 10.5 upbm affinity estimate (log intensity, higher = more binding, comparable within an allelic series) with CRX [1]; 10.2 upbm affinity estimate (log intensity, higher = more binding, comparable within an allelic series) with CRX [2]; 9.82 upbm affinity estimate (log intensity, higher = more binding, comparable within an allelic series) in the experiment with VAX1 [4]; 9.35 upbm affinity estimate (log intensity, higher = more binding, comparable within an allelic series) with VAX1 [5]; 9.35 upbm affinity estimate (log intensity, higher = more binding, comparable within an allelic series) with VAX1 [6].

Consider ATAATCCG, for which the binding signal in the experiment with CRX [1] is 13.7 upbm affinity estimate (log intensity, higher = more binding, comparable within an allelic series); in the experiment with CRX [2], 13.8 upbm affinity estimate (log intensity, higher = more binding, comparable within an allelic series); with PITX2, 13.3 upbm affinity estimate (log intensity, higher = more binding, comparable within an allelic series); with CRX [3], 13.9 upbm affinity estimate (log intensity, higher = more binding, comparable within an allelic series).

As for TAATCTCA, the binding signal was 12.7 upbm affinity estimate (log intensity, higher = more binding, comparable within an allelic series) with CRX [1]; 12.7 upbm affinity estimate (log intensity, higher = more binding, comparable within an allelic series) with CRX [2]; 12.4 upbm affinity estimate (log intensity, higher = more binding, comparable within an allelic series) in the experiment with PITX2; 12.4 upbm affinity estimate (log intensity, higher = more binding, comparable within an allelic series) in the experiment with CRX [3].

Regarding TAATCCGA, the binding signal was 13.6 upbm affinity estimate (log intensity, higher = more binding, comparable within an allelic series) with CRX [1]; 13.6 upbm affinity estimate (log intensity, higher = more binding, comparable within an allelic series) with CRX [2]; 13.1 upbm affinity estimate (log intensity, higher = more binding, comparable within an allelic series) with PITX2; 13.5 upbm affinity estimate (log intensity, higher = more binding, comparable within an allelic series) with CRX [3].

Turning to ATAATCTC, the binding signal with CRX [1] is 13.1 upbm affinity estimate (log intensity, higher = more binding, comparable within an allelic series); with CRX [2], 13.1 upbm affinity estimate (log intensity, higher = more binding, comparable within an allelic series); in the experiment with PITX2, 12.7 upbm affinity estimate (log intensity, higher = more binding, comparable within an allelic series); in the experiment with CRX [3], 13.1 upbm affinity estimate (log intensity, higher = more binding, comparable within an allelic series).

Take AGATTATC: the binding signal with CRX [1] was 13.2 upbm affinity estimate (log intensity, higher = more binding, comparable within an allelic series); with CRX [2] it was 13.1 upbm affinity estimate (log intensity, higher = more binding, comparable within an allelic series); with PITX2, 12.5 upbm affinity estimate (log intensity, higher = more binding, comparable within an allelic series); in the experiment with CRX [3], 13.2 upbm affinity estimate (log intensity, higher = more binding, comparable within an allelic series).

In the case of GCTAATCC, the binding signal in the experiment with CRX [1] was 13.4 upbm affinity estimate (log intensity, higher = more binding, comparable within an allelic series); with CRX [2], 13.5 upbm affinity estimate (log intensity, higher = more binding, comparable within an allelic series); with PITX2, 13.3 upbm affinity estimate (log intensity, higher = more binding, comparable within an allelic series); with CRX [3], 13.4 upbm affinity estimate (log intensity, higher = more binding, comparable within an allelic series).

In the case of CGCTGCCG, the binding signal with CRX [1] is 8.07 upbm affinity estimate (log intensity, higher = more binding, comparable within an allelic series); with CRX [2], 8.09 upbm affinity estimate (log intensity, higher = more binding, comparable within an allelic series); in the experiment with VAX1 [4], 6.84 upbm affinity estimate (log intensity, higher = more binding, comparable within an allelic series); with VAX1 [5], 7.05 upbm affinity estimate (log intensity, higher = more binding, comparable within an allelic series); in the experiment with CRX [3], 8.04 upbm affinity estimate (log intensity, higher = more binding, comparable within an allelic series); with VAX1 [6] it was 6.97 upbm affinity estimate (log intensity, higher = more binding, comparable within an allelic series).

For the sequence CCGGTGCG, the binding signal in the experiment with CRX [1] is 8.15 upbm affinity estimate (log intensity, higher = more binding, comparable within an allelic series); in the experiment with CRX [2] it was 8.24 upbm affinity estimate (log intensity, higher = more binding, comparable within an allelic series); with VAX1 [4], 7.06 upbm affinity estimate (log intensity, higher = more binding, comparable within an allelic series); in the experiment with VAX1 [5], 7.11 upbm affinity estimate (log intensity, higher = more binding, comparable within an allelic series); with CRX [3], 8.27 upbm affinity estimate (log intensity, higher = more binding, comparable within an allelic series); with VAX1 [6], 7.12 upbm affinity estimate (log intensity, higher = more binding, comparable within an allelic series).

For CGTTAATC, the binding signal was 12.8 upbm affinity estimate (log intensity, higher = more binding, comparable within an allelic series) in the experiment with CRX [1]; 12.6 upbm affinity estimate (log intensity, higher = more binding, comparable within an allelic series) with CRX [2]; 12.4 upbm affinity estimate (log intensity, higher = more binding, comparable within an allelic series) with PITX2; 12.3 upbm affinity estimate (log intensity, higher = more binding, comparable within an allelic series) with CRX [3].

For the sequence ATAATCCC, the binding signal was 13.5 upbm affinity estimate (log intensity, higher = more binding, comparable within an allelic series) with CRX [1]; 13.7 upbm affinity estimate (log intensity, higher = more binding, comparable within an allelic series) with CRX [2]; 13.2 upbm affinity estimate (log intensity, higher = more binding, comparable within an allelic series) with PITX2; 13.7 upbm affinity estimate (log intensity, higher = more binding, comparable within an allelic series) in the experiment with CRX [3].

The record behind these values is article PMC11006913.
